Pol eta inh: qHTS for Inhibitors of Polymerase Eta | DNA polymerase eta (Homo sapiens), Q9Y253 | recombinant Pol eta, fluorescent DNA replication assay | Potency, µM (titrated, usually from 114 µM), for inactives: at the top dose activity change, negative = inhibition, hits mostly inhibitors | 390,000 tested, 1.2% active | AID 588591, 2011; also: % is scaled to controls: 0 for no effect and ±100 for the full control effect
Target sequence (Q9Y253 whole entry, looked up): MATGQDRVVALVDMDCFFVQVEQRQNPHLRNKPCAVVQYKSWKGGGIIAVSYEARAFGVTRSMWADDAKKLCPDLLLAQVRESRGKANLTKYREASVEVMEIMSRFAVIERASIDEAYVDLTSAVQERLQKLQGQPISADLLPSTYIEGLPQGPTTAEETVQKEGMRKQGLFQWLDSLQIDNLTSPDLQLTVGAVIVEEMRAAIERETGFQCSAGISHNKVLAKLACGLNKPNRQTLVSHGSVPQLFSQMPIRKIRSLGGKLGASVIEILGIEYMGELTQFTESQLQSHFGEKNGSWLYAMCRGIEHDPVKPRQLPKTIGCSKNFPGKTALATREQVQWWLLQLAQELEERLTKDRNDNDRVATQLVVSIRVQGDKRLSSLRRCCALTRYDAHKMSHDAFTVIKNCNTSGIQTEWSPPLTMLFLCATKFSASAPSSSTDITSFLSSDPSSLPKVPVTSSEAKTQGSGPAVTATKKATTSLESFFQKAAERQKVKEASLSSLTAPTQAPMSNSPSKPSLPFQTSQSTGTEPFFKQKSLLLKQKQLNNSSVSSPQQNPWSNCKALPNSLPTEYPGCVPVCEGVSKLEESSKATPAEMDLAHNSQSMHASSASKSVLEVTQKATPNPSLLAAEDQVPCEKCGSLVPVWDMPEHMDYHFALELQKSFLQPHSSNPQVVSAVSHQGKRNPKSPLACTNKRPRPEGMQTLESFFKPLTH
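Fluorescent replication assay: 50 nM final substrate added after a 15 min room-temperature compound preincubation with 10 nM enzyme. Signal taken at 0 min and again at 10 min.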
Pol beta inh: qHTS Assay for Inhibitors of DNA Polymerase Beta; 340,000 tested, 1.3% active; P06746; Pol beta primer extension/strand displacement, fluorescence kinetic; Potency, µM (top dose mostly 114 µM), for inactives: at the top dose activity change, negative = inhibition, hits mostly inhibitors; also: % is scaled to controls: 0 for no effect and ±100 for the full control effect
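Pol beta (10 nM) was preincubated with compound for 15 min at room temperature. The reaction was then started with 50 nM substrate and read immediately and after a further 10 min at room temperature.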
TDP1 inh: qHTS Assay for Inhibitors of Tyrosyl-DNA Phosphodiesterase (TDP1); Potency, µM (top dose mostly 130 µM), for inactives: at the highest dose activity change, negative = inhibition, usual class: inhibitors; Tyrosyl-DNA phosphodiesterase 1 (Homo sapiens), Q9NUW8; recombinant TDP1, AlphaScreen DNA substrate cleavage; 350,000 tested, 0.28% active; also: % is scaled to controls: 0 for no effect and ±100 for the full control effect; nearly all actives have a fitted effect of over 40% in size
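Here, a 5' biotin and 3' phosphotyrosine-FITC DNA oligonucleotide reports Tdp1 activity: intact substrate bridges AlphaScreen beads, while cleavage leaves a 3' phosphate and drops signal. All incubations at room temperature.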
FEN1 inhibitor: qHTS Assay for the Inhibitors of Human Flap endonuclease 1 (FEN1); Recombinant FEN1 flap cleavage, fluorescence, 15 min; 390,000 tested, 0.35% active; Potency, µM (highest dose often 114 µM), for inactives: at the highest dose activity change, negative = inhibition, usual class: inhibitors; AID 588795, 2011; P39748; also: % is scaled to controls: 0 for no effect and ±100 for the full control effect; nearly all actives have a fitted effect of over 65% in size
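FEN1 at 10 nM preincubated with compounds 15 min at room temperature, then flap DNA substrate added at 50 nM final. Signal read at 0 and 15 min; concentration-response fitted with four-parameter Hill equation.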
Pol iota inh: qHTS for Inhibitors of Polymerase Iota. Potency, µM (titrated, usually from 115 µM), for the others: top-dose activity, negative = inhibition, most hits filed as inhibitors. DNA polymerase iota (Homo sapiens), Q9UNA4. Pol iota fluorescent replication assay, 10 min. 390,000 tested, 1% active
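Pol iota at 10 nM preincubated 15 min with compounds at room temperature; reaction started with fluorescent substrate, 50 nM final. Fluorescence read kinetically at 0 and 10 min; buffer-only wells as negative control.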
Pol kappa inh: qHTS for Inhibitors of Polymerase Kappa; DNA polymerase kappa (Homo sapiens), Q9UBT6; purified Pol kappa, fluorescent DNA synthesis assay, 10 min; Potency, µM (highest dose often 107 µM), for inactives: top-dose activity, negative = inhibition, most hits filed as inhibitors; 400,000 tested, 0.53% active; also: % is scaled to controls: 0 for no effect and ±100 for the full control effect
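Fluorescent qHTS in 1536-well format: enzyme (10 nM) and compound sat 15 min at room temperature before 50 nM substrate (final) was added. Signal taken at 0 and 10 min; no-enzyme buffer wells were negative controls.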
Active calls of the source: *; u = inconclusive; x = not tested or not shown; [ ] = dose if it differs, or a comment. Only some compounds are listed: those with a hit (about 2.4% of all), similar ones and a draw of the others. Calls follow the shape of the dose curve; as a rule, active = well fitted curve in the direction sought with a large enough effect; inconclusive = small, poorly fitted or top-dose-only effect, or another doubt; inactive = no such curve, though single readings can be large; an effect the other way counts as inactive or inconclusive. Potency is read from the fitted curve at half-maximal effect.

SMILES	Pol eta inh	Pol beta inh	TDP1 inh	FEN1 inhibitor	Pol iota inh	Pol kappa inh
COc1ccc(OC)c(CCNC(=O)c2cc3c(-c4ccccc4F)nn(C)c3s2)c1	-18%	32%	12%	1%	52%	-3%
CCOC(=O)c1c(C)[nH]c(C(=O)COc2ccc3ccc(=O)oc3c2)c1C	u	x	22µM*	14%	u	-35%
COc1ccccc1NC(=O)CSc1nc(-c2ccc(C(C)(C)C)cc2)c(C#N)c(=O)[nH]1	x	79µM*	5%	-12%	-29%	-20%
CCN(CC)C(=O)/C(C#N)=C/c1cc(O)c(O)c([N+](=O)[O-])c1	x	x	-4%	x	x	6.7µM*
Cc1nc2sc(-c3ccccc3)cc2c(=O)n1-n1cccc1	4%	-2%	-5%	-4%	-2%	-15%
O=C(NCc1ccccc1Cl)c1ccc2c(c1)N(Cc1ccccc1)CCS2	-23%	11%	4%	-6%	41%	-1%
COCCNC(=O)c1cc(Sc2nnc(C)s2)nc2ccccc12	x	3%	x	x	x	x
CCOc1cccc(/C(O)=C2/C(=O)C(=O)N(Cc3cccnc3)C2c2ccco2)c1 (configuration not stated)	0%	12%	-6%	1%	-1%	-17%
CC(=O)N1CCc2c(sc3c2c(=O)n(-c2ccc(C)cc2)c(=O)n3CC(=O)Nc2ccccc2)C1	-14%	0%	3%	1%	4%	1%
CCN(CC)C(=O)COC(=O)c1cc(-c2ccc(OC)cc2)nc2ccccc12	0%	25%	-12%	u	-4%	-14%
N#CCC(=O)c1sccc1-n1cccc1	1%	-17%	-11%	-24%	u	79µM*
Cc1cccc(OCC(=O)NCC(=O)N=Nc2c(O)[nH]c3ccc([N+](=O)[O-])cc23)c1	u	45µM*	-11%	1%	57%	-10%
COc1cccc(-c2nn(C)c3sc(C(=O)NCCCN(C)Cc4ccccc4)cc23)c1	-9%	1%	x	u	u	-6%
Cc1cc(C)cc(Nc2cc(=O)n(C3CCCCC3)c(=O)[nH]2)c1	u	45µM*	4%	0%	-3%	-13%
O=c1cc(O)c2c(=O)n(C3CCCCC3)c3ccccc3c2o1	u	45µM*	-1%	-4%	u	-23%
O=C(Nc1ccc2nc(-c3cccs3)c(-c3cccs3)nc2c1)N1CCCC1	x	x	0%	10%	47%	3%
CCCc1ccc(C(=O)NNC(=O)c2ccc(Br)cc2)cc1	u	45µM*	1%	3%	u	-21%
CCNc1ccc(S(=O)(=O)N(C)C)cc1NCC(=O)Nc1ccc(F)c(Cl)c1	-17%	-26%	7%	-5%	89µM*	-10%
O=C(Cc1cccs1)Nc1nnc(SCC(=O)NC2CCCCC2)s1	u	u	1%	1%	u	-31%
C#CCOCCOCCOCCNc1nc(N2CCN(C(=O)CCCCCCCCCCNC(=O)[C@H](CO)n3cc(CCCSC)nn3)CC2)nc(N2CCN(C(=O)CCCCCCCCCCNC(=O)[C@H](CCCN=C(N)N)n3cc(C[C@@H](C)CC)nn3)CC2)n1	u	x	11%	22µM*	u	-16%
CC(C)S(=O)(=O)C1=NSC2=NC(=O)/C(=C\c3ccc(-c4ccccc4)o3)C(=N)N21	18µM*	79µM*	6%	u	-12%	u
COc1ccc2c(c1OC)C(Cc1ccccc1)N1CCc3cc4c(cc3C1=C2)OCO4 (configuration not stated)	x	x	-5%[56.1 µM]	x	x	u
Cc1ccc(-c2nc(N/N=C/c3ccncc3)c3ccccc3n2)cc1	45µM*	u	-2%	-1%	u	-17%
O=C(O)c1cc(-c2ccc(/C=N/N3C(=O)C4C5C=CC(C6CC56)C4C3=O)o2)ccc1Cl (configuration not stated)	u	40µM*	u	2%	34%	-8%
CCNc1c(NC(=O)c2cc(OCC)c(OCC)c(OCC)c2)c(=O)oc2ccccc12	-4%	25%	5%	-3%	20%	7%
Cc1nnc(N/N=C/c2ccccc2O)n1N	-11%	0%	5%	1%	14µM*	-19%

Source: PubChem (National Center for Advancing Translational Sciences (NCATS))
